Screens as filed in PubChem BioAssay.
ROC1-CUL1 inh: inhibitors of human ROC1-CUL1 ubiquitin ligase activity. inhibition, % at 10 µM. in vitro K48 di-Ub FRET, acceptor:donor ratio, 45 min. 140,000 tested, 0.6% active. P62877+Q13616; in the data active = inhibition above about 25%
Of the large screens only hits and unclear results are named; the others gave an inactive call. Shown is part of a subset that was picked to be rich in hits.

O=C(c1ccccc1)c1coc2cc(Br)c(O)c(Br)c12	none
CCOC(=O)C1=C(C)N=c2s/c(=C/c3cc(I)c(OC)c(OC)c3)c(=O)n2C1c1ccc(N(C)C)cc1 (stereo not given)	none
COc1ccc(OC2CCN(C(=O)C3CC3)CC2)c(C(=O)N(C)Cc2ccn[nH]2)c1	none
Cc1ccc2nc3c(cc(C(=O)N4CCCCCC4)n3C)c(=O)n2c1	none
CC1CN(C(=O)Nc2ccc(Cl)c(Cl)c2)C(=Nc2ccccc2Cl)S1 (stereo not given)	none
COc1cccc(C(=O)N=C2Cc3cc(OC)ccc3OC2=O)c1	none
N#CC1C(SCC(N)=O)=NC2=C(C(=O)c3ccccc32)C1c1ccccc1 (stereo not given)	none
CC(=O)c1ccc(NC(=O)C2C3C=CC(C4CC34)C2C(=O)O)cc1 (stereo not given)	none
CCOc1ccccc1/C=C1\C(=O)NN(c2ccc(Br)cc2)C1=O	none
COc1ccccc1C1CN(Cc2ccc(C#CC(C)(C)O)cc2)Cc2ccccc2O1 (stereo not given)	none
COc1cccc(-c2cnc(-c3ccncc3)nc2C2CCN(Cc3cccc(F)c3F)CC2)c1	none
Cn1ncc(N2CCN(C(=O)c3ccccc3N3CCCC3)CC2)cc1=O	none
Cc1ccc(NC(=O)C(C)N2CCN(c3ccccc3)CC2)cc1 (stereo not given)	none
Cc1ccc(CSc2nnc(C3CC3)n2C(C)C)cc1	none
FC(F)(F)c1cccc(Nc2c3c(nc4ncnn24)CCC3)c1	none
CN(C)c1nc(SCC(N)=O)nc(N(C)C)n1	none
O=C(/C=C/c1ccco1)NCC12CC3CC(C1)CC(CNC(=O)/C=C/c1ccco1)(C3)C2	ROC1-CUL1 inh 103
CCOC(=O)C1=C(C)N=c2s/c(=C/c3ccc(I)cc3)c(=O)n2C1c1ccc2c(c1)OCO2 (stereo not given)	none
CCN1C(=O)S/C(=C/c2cccn2C)C1=O	none
COc1cc(CNc2ccc(N3CCCCC3)cc2)cc(Cl)c1OCc1cccs1	none
CCOC(=O)C1(Cc2cccc(OC)c2)CCCN(C(=O)CCc2c(C)nn(C)c2C)C1 (stereo not given)	none
NC(=O)c1ccccc1OCCOc1ccccc1	none
N#CC(CC1=Nc2ccccc2C1=O)C(N)=NC1CCCCC1 (stereo not given)	ROC1-CUL1 inh 71
Cc1ccc(N2NC(=O)/C(=C/c3ccc(-c4ccc(S(=O)(=O)Nc5nccs5)cc4)o3)C2=O)cc1	ROC1-CUL1 inh 71.7
O=C1NC(=S)NC(=O)C1=Cc1cc(Br)c(Sc2ccc(Cl)cc2)o1	none
C=CCOC(=O)C1C(C)=NC(=O)NC1c1cc(C(C)(C)C)c(O)c(C(C)(C)C)c1 (stereo not given)	none
c1ccc(N=c2cc(-c3ccccc3)ss2)cc1	none
CC(C)Oc1c(-c2ccc(F)cc2)c(=O)c1=O	none
CN(C)CCOC(c1ccc(F)cc1)c1ccc(Br)cc1 (stereo not given)	none
CN1/C(=C\C=C2/SC(=S)NC2=O)C(C)(C)c2ccccc21	ROC1-CUL1 inh 34
COc1cc(/C=C2\C(=O)NN(c3ccccc3)C2=O)cc(Br)c1OCCCOc1cccc(C)c1	ROC1-CUL1 inh 45.1
NC(=O)CSc1nc(N2CCOCC2)nc(N2CCOCC2)n1	ROC1-CUL1 inh 50
N#C/C(=C\c1cccnc1)c1nc2ccccc2s1	none
COc1ccc(OCC(O)CN2CCC(O)CC2)c(CNCC2CCOCC2)c1 (stereo not given)	none
CC(C)CNS(=O)(=O)c1ccc(CCC(N)=O)cc1	none
CC(C)(C)NS(=O)(=O)c1ccc(NC(=O)c2cccc(I)c2)cc1	none
O=C1OC2(CCCCC2)OC(=O)C1=Cc1cn(Cc2ccccc2Cl)c2ccccc12	none
CN1CC=C(CNc2ccc(Br)c3ccccc23)CC1	none
Cc1cccc(OCCCOc2ccc(Br)cc2/C=C2\C(=O)NN(c3ccccc3)C2=O)c1	ROC1-CUL1 inh 57.3
Cc1sc(NC(=O)c2ccc(F)cc2)c(C(N)=O)c1-c1ccccc1	none
c1ccc2c(c1)cc(N1CCCC1)c1ccccc12	ROC1-CUL1 inh 90
COC(=O)c1cccc(-n2c(C)cc(/C=C3\C(=O)NC(=S)N(c4cccc(F)c4)C3=O)c2C)c1C	none
Cn1cc(C2(c3cn(C)c4ccccc34)C(=O)Nc3c(C(F)(F)F)cccc32)c2ccccc21	none
Cc1ccc(OCCCOc2ccccc2/C=C2\C(=O)NN(c3ccccc3)C2=O)cc1	ROC1-CUL1 inh 36
Clc1ccccc1-c1nnc2sc(-c3cccs3)nn12	none
COc1cc(/C=C2\SC(=O)N(Cc3ccc(F)cc3)C2=O)c(Br)cc1OCC(=O)O	none
Cn1cccc1/C=C1\C(=O)NC(=S)N(c2ccccc2F)C1=O	ROC1-CUL1 inh 95
CCOC(=O)c1cc(NCCN(C)CC2c3ccccc3C=Cc3ccc(Cl)cc32)c2c(Cl)cc(Cl)cc2n1 (stereo not given)	none
Cc1cc(/C=C2\SC(=Nc3ccccc3)NC2=O)c(C)n1-c1cc(C(=O)O)cc(C(=O)O)c1	ROC1-CUL1 inh 69
O=C(CCC1(Cc2ccc(-c3ccccc3)cc2)CCC(=O)N1)NCCc1ccccc1F (stereo not given)	none
CCCC1CCc2c(sc(NC(=O)c3cc(C)on3)c2C(N)=O)C1 (stereo not given)	none
C=CCOc1c(Br)cc(CNc2nccs2)cc1OCC	none
CCOc1ccc(NS(=O)(=O)c2ccc3c(c2)C(=O)C(C(=O)NCc2ccccc2)C=N3)cc1 (stereo not given)	none
CSc1ccc(CC(=NC(=O)c2ccccc2)c2nc3ccccc3[nH]2)cc1	none
NS(=O)(=O)c1ccc(-c2ccc(/C=C3/C(=O)NN(c4cccc(F)c4)C3=O)o2)cc1	ROC1-CUL1 inh 43.6
O=C1c2cc(Cl)c(Cl)cc2C(=O)N1CNc1cccc(Cl)c1Cl	none
COc1ccc(N2CCN(C(=O)c3ccc(Br)s3)CC2)cc1	none
COCCCn1ccc(-c2cccc(-c3ccc(OC)nn3)c2)n1	none
COc1cc(/C=C2/C(=O)NN(c3ccc(I)cc3)C2=O)cc(Br)c1OC(C)=O	none
Cc1ccc(/C=C(/C#N)c2nc(-c3ccc(Cl)cc3)cs2)s1	none
CCOc1cccc(CNc2ccc(O)cc2)c1OCc1ccccc1Cl	none
N#CC1=C(c2ccccc2)CC(C(F)(F)F)=NC1=S	none
CN(C)S(=O)(=O)c1ccc(C(=O)Nc2ccc3ncn(C)c(=O)c3c2)cc1	none
C=CCOc1c(Br)cc(CNc2ccc(C(=O)O)cc2)cc1OCC	none
O=S(=O)(Nc1ccc2c(c1)OCCO2)c1cccc(Cl)c1	none
CC(=O)N1CCC(C(=O)Nc2ccc(C)cc2C)CC1	none
CC1=C(C#N)C(=O)NC(=O)/C1=C/c1ccc(-c2ccc(Cl)c(C(=O)OC(C)C)c2)o1	ROC1-CUL1 inh 86
NS(=O)(=O)c1ccc(-c2ccc(/C=C3\C(=O)NC(=S)N(c4cccc5ccccc45)C3=O)o2)cc1	none
CCC1CCc2c(sc(NC(=O)c3cc(-c4ccco4)nc4ccccc34)c2C(N)=O)C1 (stereo not given)	ROC1-CUL1 inh 43
O=C1NN(c2ccccc2)C(=O)/C1=C/c1cc(Cl)ccc1OCc1ccc(Cl)cc1	ROC1-CUL1 inh 41
O=C1NN(c2ccccc2)C(=O)/C1=C/c1cn(CCCOc2ccc(Cl)cc2)c2ccccc12	none
O=C1C(=O)c2ccccc2/C1=C\c1cccs1	none
CCOc1cc(/C=C2\SC(=O)N(c3ccc(Cl)cc3)C2=O)cc(Cl)c1O	none
COC(=O)c1[nH]nc(-c2ccccc2)c1C(=O)OC	none
COc1ccc(-n2nc(C)c3[nH]c(-c4cnn(C)c4)nc32)cc1	none
O=C1c2ccccc2-c2nc3ccc(Cl)cc3nc21	none
